# Paper PMC7862700, “An all-to-all approach to the identification of sequence-specific readers for epigenetic DNA modifications on cytosine”
# Key:
# Experiment in all cases: DAPPL (digital affinity profiling via proximity ligation, sequencing); 10 mM Tris-HCl pH 7.5, 50 mM NaCl, 1 mM DTT, 4% glycerol, room temperature, 30 min; GST-TFs on glutathione beads, 16-mer random dsDNA library, 0.1% formaldehyde crosslink after washing; high values mean tight binding
# [1] = biological target: T1, FLI1 (Homo sapiens, UniProt Q01543 1-452); settings: protein: recombinant; tags: N-terminal GST; dsDNA, one strand shown
# T1 sequence: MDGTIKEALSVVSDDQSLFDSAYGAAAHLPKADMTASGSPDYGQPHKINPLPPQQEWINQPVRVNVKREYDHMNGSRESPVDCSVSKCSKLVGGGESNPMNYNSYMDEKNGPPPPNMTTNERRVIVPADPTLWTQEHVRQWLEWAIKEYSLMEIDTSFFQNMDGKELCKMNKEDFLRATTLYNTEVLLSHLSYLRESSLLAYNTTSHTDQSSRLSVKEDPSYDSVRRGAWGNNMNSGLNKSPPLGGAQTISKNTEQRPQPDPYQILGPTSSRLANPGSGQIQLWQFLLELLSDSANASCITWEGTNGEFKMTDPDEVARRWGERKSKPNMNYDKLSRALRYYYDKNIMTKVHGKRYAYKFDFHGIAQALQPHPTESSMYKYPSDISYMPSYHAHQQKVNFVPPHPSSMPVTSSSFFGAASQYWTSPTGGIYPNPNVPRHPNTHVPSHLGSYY
# In short: (§1)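 Each value of binding signal is a hexamer's read frequency for a factor divided by the same hexamer's frequency in the tag-only sample. Barcoded, bead-captured GST fusions of human transcription factors made in yeast were pooled with that sample and incubated with 200 nmole of a random double-stranded 16-mer DNA library in Tris/NaCl/DTT/glycerol buffer at room temperature for 30 min. Washing, 0.1% formaldehyde crosslinking, proximity ligation, PCR and Illumina NextSeq500 sequencing followed.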
# [2] = biological target: T2, ELK1 (Homo sapiens, UniProt P19419 1-428); settings: protein: recombinant; tags: N-terminal GST; dsDNA, one strand shown
# T2 sequence: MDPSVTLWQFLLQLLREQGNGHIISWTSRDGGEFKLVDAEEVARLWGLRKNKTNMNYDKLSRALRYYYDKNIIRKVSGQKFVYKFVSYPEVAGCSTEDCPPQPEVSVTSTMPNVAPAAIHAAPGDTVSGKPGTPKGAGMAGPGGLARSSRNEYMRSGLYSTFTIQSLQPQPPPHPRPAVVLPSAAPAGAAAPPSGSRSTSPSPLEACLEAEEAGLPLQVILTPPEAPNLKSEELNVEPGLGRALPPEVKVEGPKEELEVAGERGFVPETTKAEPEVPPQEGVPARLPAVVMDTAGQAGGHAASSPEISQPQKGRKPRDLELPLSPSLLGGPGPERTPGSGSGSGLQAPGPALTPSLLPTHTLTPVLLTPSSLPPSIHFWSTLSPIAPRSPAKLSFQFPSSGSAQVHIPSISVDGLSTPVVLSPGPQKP
# In short: as §1
# [3] = biological target: T3, GABPA (Homo sapiens, UniProt Q06546 1-454); settings: protein: recombinant; tags: N-terminal GST; dsDNA, one strand shown
# T3 sequence: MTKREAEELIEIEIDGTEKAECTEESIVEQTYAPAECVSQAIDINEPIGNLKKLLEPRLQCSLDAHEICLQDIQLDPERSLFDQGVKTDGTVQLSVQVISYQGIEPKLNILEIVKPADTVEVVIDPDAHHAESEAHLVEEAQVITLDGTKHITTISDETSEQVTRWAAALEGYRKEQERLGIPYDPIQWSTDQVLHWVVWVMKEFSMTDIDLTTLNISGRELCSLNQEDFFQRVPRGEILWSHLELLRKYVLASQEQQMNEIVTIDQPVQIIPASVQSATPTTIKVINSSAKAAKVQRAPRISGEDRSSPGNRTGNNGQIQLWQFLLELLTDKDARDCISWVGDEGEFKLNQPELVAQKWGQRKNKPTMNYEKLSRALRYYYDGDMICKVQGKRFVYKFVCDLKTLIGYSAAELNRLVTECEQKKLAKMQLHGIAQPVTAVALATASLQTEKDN
# In short: as §1
# [4] = biological target: T4, ERG (Homo sapiens, UniProt P11308 1-479); settings: protein: recombinant; tags: N-terminal GST; dsDNA, one strand shown
# T4 sequence: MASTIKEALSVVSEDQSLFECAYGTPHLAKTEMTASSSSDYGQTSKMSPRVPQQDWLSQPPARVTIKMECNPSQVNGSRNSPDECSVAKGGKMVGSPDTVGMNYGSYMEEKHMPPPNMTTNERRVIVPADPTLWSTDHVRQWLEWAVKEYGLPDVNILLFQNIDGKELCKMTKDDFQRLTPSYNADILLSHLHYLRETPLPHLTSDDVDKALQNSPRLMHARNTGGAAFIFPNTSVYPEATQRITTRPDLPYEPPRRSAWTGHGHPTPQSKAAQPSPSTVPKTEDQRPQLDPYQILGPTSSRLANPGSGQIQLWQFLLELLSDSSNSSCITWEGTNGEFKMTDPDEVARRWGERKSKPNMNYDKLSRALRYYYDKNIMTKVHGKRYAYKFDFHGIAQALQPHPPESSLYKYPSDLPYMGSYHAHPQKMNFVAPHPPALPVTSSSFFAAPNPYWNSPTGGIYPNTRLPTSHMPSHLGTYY
# In short: as §1
# [5] = biological target: ELF1 (Homo sapiens, UniProt P32519 1-619); settings: protein: recombinant; tags: N-terminal GST; dsDNA, one strand shown
# In short: as §1
# [6] = biological target: T5, EHF (Homo sapiens, UniProt Q9NZC4 1-300); settings: protein: recombinant; tags: N-terminal GST; dsDNA, one strand shown
# T5 sequence: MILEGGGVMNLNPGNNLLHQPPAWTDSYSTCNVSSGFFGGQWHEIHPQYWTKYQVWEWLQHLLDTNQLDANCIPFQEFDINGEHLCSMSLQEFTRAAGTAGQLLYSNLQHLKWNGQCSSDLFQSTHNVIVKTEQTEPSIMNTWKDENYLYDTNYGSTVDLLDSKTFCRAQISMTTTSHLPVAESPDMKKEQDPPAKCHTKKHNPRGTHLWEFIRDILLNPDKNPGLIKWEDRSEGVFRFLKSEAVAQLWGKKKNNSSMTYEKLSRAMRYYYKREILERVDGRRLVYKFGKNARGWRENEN
# In short: as §1
# [7] = biological target: SPI1 (Homo sapiens, UniProt P17947 1-270); settings: protein: recombinant; tags: N-terminal GST; dsDNA, one strand shown
# In short: as §1
# [8] = biological target: SPIB (Homo sapiens, UniProt Q01892 1-262); settings: protein: recombinant; tags: N-terminal GST; dsDNA, one strand shown
# In short: as §1
# [9] = biological target: T6, ELK3 (Homo sapiens, UniProt P41970 1-407); settings: protein: recombinant; tags: N-terminal GST; dsDNA, one strand shown
# T6 sequence: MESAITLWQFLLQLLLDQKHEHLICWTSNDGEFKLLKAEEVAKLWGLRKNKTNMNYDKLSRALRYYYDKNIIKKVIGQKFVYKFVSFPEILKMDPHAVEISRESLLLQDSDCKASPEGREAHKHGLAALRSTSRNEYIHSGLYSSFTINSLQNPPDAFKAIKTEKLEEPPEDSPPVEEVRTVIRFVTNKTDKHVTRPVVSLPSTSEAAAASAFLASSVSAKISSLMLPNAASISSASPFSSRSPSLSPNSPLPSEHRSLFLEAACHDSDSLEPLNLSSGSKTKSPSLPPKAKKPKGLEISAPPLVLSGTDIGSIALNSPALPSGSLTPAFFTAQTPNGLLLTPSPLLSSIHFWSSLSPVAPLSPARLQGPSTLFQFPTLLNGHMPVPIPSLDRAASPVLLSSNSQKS
# In short: as §1
# [10] = biological target: T7, FEV (Homo sapiens, UniProt Q99581 1-238); settings: protein: recombinant; tags: N-terminal GST; dsDNA, one strand shown
# T7 sequence: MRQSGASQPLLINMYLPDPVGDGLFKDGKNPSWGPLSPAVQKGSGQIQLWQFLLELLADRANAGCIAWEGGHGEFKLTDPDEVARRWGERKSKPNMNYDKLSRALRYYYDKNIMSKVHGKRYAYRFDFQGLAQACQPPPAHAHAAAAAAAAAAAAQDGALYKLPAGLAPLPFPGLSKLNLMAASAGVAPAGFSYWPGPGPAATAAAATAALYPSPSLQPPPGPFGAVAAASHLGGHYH
# In short: as §1
# [11] = biological target: ETV5 (Homo sapiens, UniProt P41161 1-510); settings: protein: recombinant; tags: N-terminal GST; dsDNA, one strand shown
# In short: as §1
# [12] = biological target: HSF1 (Homo sapiens, UniProt Q00613 1-529); settings: protein: recombinant; tags: N-terminal GST; chain copies: 3; dsDNA, one strand shown
# In short: as §1
# [13] = biological target: T8, SPIC (Homo sapiens, UniProt Q8N5J4 1-248); settings: protein: recombinant; tags: N-terminal GST; dsDNA, one strand shown
# T8 sequence: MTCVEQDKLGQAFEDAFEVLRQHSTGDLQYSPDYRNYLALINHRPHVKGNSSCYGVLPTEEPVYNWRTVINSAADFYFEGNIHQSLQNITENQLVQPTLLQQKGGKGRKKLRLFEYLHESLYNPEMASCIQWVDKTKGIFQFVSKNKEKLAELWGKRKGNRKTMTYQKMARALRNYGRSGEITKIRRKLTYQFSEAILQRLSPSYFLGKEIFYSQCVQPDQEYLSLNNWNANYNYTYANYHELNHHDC
# In short: as §1
# [14] = biological target: ELF4 (Homo sapiens, UniProt Q99607 1-663); settings: protein: recombinant; tags: N-terminal GST; dsDNA, one strand shown
# In short: as §1
# [15] = biological target: T9, ELK4 (Homo sapiens, UniProt P28324-2 1-405); settings: protein: recombinant; tags: N-terminal GST; dsDNA, one strand shown
# T9 sequence: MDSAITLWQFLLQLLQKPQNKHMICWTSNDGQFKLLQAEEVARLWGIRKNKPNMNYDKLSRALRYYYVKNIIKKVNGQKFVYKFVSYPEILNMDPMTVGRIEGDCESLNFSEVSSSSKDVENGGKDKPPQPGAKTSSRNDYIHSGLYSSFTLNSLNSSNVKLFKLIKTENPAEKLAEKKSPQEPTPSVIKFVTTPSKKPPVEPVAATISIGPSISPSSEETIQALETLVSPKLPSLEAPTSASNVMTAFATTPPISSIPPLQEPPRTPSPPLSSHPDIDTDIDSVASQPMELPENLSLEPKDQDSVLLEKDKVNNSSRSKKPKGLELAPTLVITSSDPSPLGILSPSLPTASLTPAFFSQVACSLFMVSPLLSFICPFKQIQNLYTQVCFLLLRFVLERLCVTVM
# In short: as §1
# [16] = biological target: T10, ETV2 (Homo sapiens, UniProt O00321 1-342); settings: protein: recombinant; tags: N-terminal GST; dsDNA, one strand shown
# T10 sequence: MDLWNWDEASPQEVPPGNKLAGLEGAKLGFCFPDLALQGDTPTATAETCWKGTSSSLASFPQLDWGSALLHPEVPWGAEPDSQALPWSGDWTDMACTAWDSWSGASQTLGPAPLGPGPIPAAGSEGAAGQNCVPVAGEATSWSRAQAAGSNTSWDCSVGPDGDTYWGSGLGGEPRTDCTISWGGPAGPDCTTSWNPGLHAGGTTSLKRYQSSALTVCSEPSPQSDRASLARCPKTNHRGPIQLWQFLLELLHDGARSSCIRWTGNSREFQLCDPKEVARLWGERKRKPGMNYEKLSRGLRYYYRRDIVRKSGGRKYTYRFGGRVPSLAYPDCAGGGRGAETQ
# In short: as §1
# [17] = biological target: T11, ELF3 (Homo sapiens, UniProt P78545 1-371); settings: protein: recombinant; tags: N-terminal GST; dsDNA, one strand shown
# T11 sequence: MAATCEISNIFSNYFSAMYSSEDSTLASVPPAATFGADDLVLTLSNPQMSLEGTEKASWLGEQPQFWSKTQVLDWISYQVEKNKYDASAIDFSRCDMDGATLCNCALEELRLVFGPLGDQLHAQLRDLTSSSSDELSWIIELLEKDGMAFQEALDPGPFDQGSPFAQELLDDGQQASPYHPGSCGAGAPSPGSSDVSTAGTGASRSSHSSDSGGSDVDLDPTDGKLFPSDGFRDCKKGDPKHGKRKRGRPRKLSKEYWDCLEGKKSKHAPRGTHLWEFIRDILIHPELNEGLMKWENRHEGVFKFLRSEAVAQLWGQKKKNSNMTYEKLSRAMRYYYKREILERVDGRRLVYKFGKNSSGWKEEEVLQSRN
# In short: as §1
# [18] = biological target: CRX (Homo sapiens, UniProt O43186 1-299); settings: protein: recombinant; tags: N-terminal GST; dsDNA, one strand shown
# In short: as §1
# [19] = biological target: ETV1 (Homo sapiens, UniProt P50549 1-477); settings: protein: recombinant; tags: N-terminal GST; dsDNA, one strand shown
# In short: as §1
# Chain of CRX (O43186 whole entry): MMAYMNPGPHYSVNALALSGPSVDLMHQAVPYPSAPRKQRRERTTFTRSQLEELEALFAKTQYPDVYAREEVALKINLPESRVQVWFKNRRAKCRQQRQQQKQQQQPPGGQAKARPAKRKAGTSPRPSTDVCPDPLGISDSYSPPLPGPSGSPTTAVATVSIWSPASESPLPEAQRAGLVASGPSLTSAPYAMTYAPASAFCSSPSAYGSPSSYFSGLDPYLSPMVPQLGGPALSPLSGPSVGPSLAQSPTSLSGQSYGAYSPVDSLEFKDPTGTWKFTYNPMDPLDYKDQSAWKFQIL
# Chain of SPIB (Q01892 whole entry): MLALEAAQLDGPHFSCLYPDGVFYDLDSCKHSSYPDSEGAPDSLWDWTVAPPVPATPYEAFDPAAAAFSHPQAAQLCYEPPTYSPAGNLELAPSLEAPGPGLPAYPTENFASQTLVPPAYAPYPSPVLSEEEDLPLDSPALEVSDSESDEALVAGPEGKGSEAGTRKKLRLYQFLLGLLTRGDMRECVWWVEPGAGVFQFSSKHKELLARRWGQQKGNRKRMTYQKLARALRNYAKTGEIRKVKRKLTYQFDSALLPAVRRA
# Chain of ELF4 (Q99607 whole entry): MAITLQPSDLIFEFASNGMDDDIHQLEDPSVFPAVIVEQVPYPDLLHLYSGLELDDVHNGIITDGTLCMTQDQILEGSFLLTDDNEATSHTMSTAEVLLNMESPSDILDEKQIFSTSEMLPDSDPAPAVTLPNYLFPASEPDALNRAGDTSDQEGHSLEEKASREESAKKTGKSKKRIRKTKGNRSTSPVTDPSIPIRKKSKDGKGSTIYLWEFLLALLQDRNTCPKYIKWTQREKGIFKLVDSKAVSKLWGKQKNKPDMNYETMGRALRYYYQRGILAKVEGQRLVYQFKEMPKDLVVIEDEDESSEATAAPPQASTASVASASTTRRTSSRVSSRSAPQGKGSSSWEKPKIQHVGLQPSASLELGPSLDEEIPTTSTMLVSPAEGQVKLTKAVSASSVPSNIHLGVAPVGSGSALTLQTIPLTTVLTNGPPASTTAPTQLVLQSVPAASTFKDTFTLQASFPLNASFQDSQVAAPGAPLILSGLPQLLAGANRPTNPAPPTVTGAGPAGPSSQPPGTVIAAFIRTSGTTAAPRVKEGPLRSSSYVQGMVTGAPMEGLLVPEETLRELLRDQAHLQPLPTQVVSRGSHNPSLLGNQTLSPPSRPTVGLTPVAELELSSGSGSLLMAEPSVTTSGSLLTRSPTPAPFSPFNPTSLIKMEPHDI
# Chain of ELF1 (P32519 whole entry): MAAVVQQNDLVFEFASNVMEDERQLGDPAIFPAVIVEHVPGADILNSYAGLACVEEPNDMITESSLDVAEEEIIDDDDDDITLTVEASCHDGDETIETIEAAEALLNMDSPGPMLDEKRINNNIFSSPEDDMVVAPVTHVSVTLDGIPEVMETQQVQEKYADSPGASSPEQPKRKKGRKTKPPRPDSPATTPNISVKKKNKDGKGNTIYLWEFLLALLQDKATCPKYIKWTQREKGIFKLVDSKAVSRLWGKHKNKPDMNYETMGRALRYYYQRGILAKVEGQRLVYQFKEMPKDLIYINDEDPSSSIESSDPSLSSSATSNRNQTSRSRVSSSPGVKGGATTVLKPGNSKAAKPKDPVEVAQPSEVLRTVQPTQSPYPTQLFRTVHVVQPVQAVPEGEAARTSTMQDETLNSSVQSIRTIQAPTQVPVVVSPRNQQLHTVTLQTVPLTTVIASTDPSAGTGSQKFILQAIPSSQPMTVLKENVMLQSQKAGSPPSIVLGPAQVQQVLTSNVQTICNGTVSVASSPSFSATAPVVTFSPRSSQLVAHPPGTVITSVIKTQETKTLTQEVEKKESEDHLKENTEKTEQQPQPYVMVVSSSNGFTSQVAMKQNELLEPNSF
# Chain of HSF1 (Q00613 whole entry): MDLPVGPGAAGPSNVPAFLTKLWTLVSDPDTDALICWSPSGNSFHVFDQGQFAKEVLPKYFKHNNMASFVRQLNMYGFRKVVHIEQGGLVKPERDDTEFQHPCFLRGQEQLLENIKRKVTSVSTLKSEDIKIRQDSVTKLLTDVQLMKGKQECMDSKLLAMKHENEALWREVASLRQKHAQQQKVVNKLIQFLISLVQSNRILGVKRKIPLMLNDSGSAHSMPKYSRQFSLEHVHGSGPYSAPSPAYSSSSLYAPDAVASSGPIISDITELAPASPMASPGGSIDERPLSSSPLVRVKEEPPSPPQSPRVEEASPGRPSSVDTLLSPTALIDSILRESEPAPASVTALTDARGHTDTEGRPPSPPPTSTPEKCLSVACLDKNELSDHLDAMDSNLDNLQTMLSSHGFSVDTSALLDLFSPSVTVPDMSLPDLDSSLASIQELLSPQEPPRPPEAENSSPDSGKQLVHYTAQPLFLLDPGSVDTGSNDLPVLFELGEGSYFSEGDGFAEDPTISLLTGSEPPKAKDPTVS
# Chain of ETV5 (P41161 whole entry): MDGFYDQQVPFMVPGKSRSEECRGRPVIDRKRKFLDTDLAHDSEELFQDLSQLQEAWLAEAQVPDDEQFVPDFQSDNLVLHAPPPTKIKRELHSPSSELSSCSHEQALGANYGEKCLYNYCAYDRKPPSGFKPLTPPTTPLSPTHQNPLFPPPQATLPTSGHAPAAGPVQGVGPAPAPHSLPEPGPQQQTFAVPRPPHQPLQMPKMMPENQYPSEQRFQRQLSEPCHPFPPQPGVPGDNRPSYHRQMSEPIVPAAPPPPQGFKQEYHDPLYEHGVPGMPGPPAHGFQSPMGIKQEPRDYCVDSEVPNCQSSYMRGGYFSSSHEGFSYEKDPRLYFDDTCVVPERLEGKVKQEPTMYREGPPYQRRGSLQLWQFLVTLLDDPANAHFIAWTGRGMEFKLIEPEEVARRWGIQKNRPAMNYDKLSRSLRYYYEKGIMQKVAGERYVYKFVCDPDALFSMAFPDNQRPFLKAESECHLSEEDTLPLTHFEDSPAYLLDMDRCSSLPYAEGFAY
# Chain of ETV1 (P50549 whole entry): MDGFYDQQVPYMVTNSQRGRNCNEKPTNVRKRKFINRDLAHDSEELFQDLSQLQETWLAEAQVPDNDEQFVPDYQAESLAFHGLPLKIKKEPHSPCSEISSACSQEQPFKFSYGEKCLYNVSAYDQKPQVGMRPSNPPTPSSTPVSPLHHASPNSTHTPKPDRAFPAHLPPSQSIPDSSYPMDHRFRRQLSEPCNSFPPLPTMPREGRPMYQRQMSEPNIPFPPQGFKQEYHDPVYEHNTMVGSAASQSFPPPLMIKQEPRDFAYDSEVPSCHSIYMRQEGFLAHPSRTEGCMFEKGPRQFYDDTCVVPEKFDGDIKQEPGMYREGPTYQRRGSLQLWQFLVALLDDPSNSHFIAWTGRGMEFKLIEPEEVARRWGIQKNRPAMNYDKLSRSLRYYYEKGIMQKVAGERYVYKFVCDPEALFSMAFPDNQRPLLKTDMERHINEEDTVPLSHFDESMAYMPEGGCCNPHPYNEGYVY
sequence,measurement,setting,value
TCTCAC,binding signal,[1],"1.45 fold enrichment (6-mer frequency, TF over GST control)"
same,binding signal,[2],"1.45 fold enrichment (6-mer frequency, TF over GST control)"
same,binding signal,[3],"1.43 fold enrichment (6-mer frequency, TF over GST control)"
same,binding signal,[4],"1.41 fold enrichment (6-mer frequency, TF over GST control)"
same,binding signal,[5],"1.39 fold enrichment (6-mer frequency, TF over GST control)"
same,binding signal,[6],"1.39 fold enrichment (6-mer frequency, TF over GST control)"
same,binding signal,[7],"1.36 fold enrichment (6-mer frequency, TF over GST control)"
same,binding signal,[8],"1.48 fold enrichment (6-mer frequency, TF over GST control)"
same,binding signal,[9],"1.58 fold enrichment (6-mer frequency, TF over GST control)"
same,binding signal,[10],"1.47 fold enrichment (6-mer frequency, TF over GST control)"
same,binding signal,[11],"1.34 fold enrichment (6-mer frequency, TF over GST control)"
same,binding signal,[12],"1.3 fold enrichment (6-mer frequency, TF over GST control)"
same,binding signal,[13],"1.55 fold enrichment (6-mer frequency, TF over GST control)"
same,binding signal,[14],"1.37 fold enrichment (6-mer frequency, TF over GST control)"
same,binding signal,[15],"1.35 fold enrichment (6-mer frequency, TF over GST control)"
same,binding signal,[16],"1.18 fold enrichment (6-mer frequency, TF over GST control)"
same,binding signal,[17],"1.42 fold enrichment (6-mer frequency, TF over GST control)"
same,binding signal,[18],"1.33 fold enrichment (6-mer frequency, TF over GST control)"
same,binding signal,[19],"1.3 fold enrichment (6-mer frequency, TF over GST control)"
